From PubChem
Compounds with a hit are over-represented: about 7.1% of the library has one in this group of screens.
ELG1 genotoxic – inducers of genotoxicity in HEK293T ELG1-luciferase cells. HEK293T ELG1-luciferase reporter, luminescence, 16 h. Potency, µM (top dose mostly 46 µM), usual class: activators. actives 1.3% (n = 330,000); further: nearly all actives have a fitted effect of over 60% in size
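Genotoxic stress is detected as increased luminescence from luciferase-tagged ELG1 in HEK293T cells, measured with ONE-Glo after a 16 hr treatment at 37 °C.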
p53 reactivation – restores transcriptional activity of mutant p53. actives 0.063% (n = 320,000). Potency, µM (series often up to 92.2 µM), hits mostly activators. H1299 p53-A138V BP100-luciferase reporter, luminescence, 24 h; further: nearly all actives have a fitted effect of over 45% in size
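H1299 (p53-null), stable ts p53-A138V + BP100-Luc; 1000 cells/well, Opti-MEM/10% FBS; cpd 4 pt, 1:5; 24 h, 37 deg C, 5% CO2; detection reagent 10 min RT; luminescence.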
A-T KAP1 phos – potential ataxia-telangiectasia treatments restoring KAP-1 phosphorylation; F2112 A-T fibroblasts, KAP-1 phosphorylation AlphaLISA; neocarzinostatin DNA damage 30 min before lysis; Potency, µM (doses to about 57.5 µM), most hits filed as activators; actives 0.19% (n = 320,000); AID 485349; further: nearly all actives have a fitted effect of over 45% in size
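ATM-like activity read as KAP-1 phosphorylation via AlphaLISA donor/acceptor antibody pairs after lysis and 6 hr at 25C. Cells were ATM-null patient fibroblasts (F2112, hTERT), dosed 60 min, then exposed to the DSB inducer NCS for 30 min.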
MCF10A rerep – inducers of DNA re-replication in MCF 10A breast cells; AID 624296; MCF 10A DNA re-replication, Hoechst nuclear intensity, 48 h; actives 2.9% (n = 350,000); Potency, µM (doses to about 46.1 µM), most hits filed as activators; further: nearly all actives have a fitted effect of over 50% in size
SW480 rereplic – DNA re-replication induction in SW480 cells. SW480 DNA re-replication, Hoechst DNA content imaging, 48 h. Potency, µM (series often up to 46.1 µM), hits mostly activators. AID 624297. actives 1.8% (n = 340,000); further: nearly all actives have a fitted effect of over 55% in size
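Treated cells incubate 48 hr (37 C, 5% CO2), are stained 40 min with Hoechst, and nuclear fluorescence is enumerated; a rise in nuclei with high DNA signal marks re-replication.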
ELG1 DNA repair – blocks ELG1-dependent DNA repair in HEK293T cells; HEK293T ELG1-luciferase reporter, luminescence, 16 h; DNA damage induced by 5-fluorouridine; Potency, µM (highest dose often 46.1 µM), usual class: inhibitors; actives 2.3% (n = 330,000); AID 504467; further: nearly all actives have a fitted effect of over 55% in size
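Reporter activity after DNA damage by 5-fluorouridine is monitored. Compound-treated cells incubate 16 hr at 37 °C, then ONE-Glo is added for 30 min before luminescence reading.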
Of the large screens only hits and unclear results are named; the others gave an inactive call. The call rests on the fitted dose curve; in most records, active means well fitted curve in the direction sought with a large enough effect; inconclusive means small, poorly fitted or top-dose-only effect, or another doubt; inactive means no such curve, though single readings can be large; an effect the other way counts as inactive or inconclusive.

CSc1cccc(NC(=S)NC(=O)CCc2ccccc2)c1	MCF10A rerep 16.4µM, SW480 rereplic inconclusive, ELG1 DNA repair inconclusive
COc1ccc(NC(=O)C23CCC(C)(C(=O)O2)C3(C)C)cc1 (configuration not stated)	MCF10A rerep 0.52µM, SW480 rereplic 5.2µM
Cc1cccc(-c2ccc3c(c2)C2CC3CCN2C)c1 (configuration not stated)	none (no result: ELG1 genotoxic, p53 reactivation, A-T KAP1 phos, ELG1 DNA repair)
COc1ccc(CN(C)CC(=O)Nc2sc3c(c2C#N)CCC3)cc1OC	MCF10A rerep inconclusive, SW480 rereplic 12µM, ELG1 DNA repair inconclusive
O=c1c2ccccc2nc(/C=C/c2cccc([N+](=O)[O-])c2)n1CCCO	none (no result: ELG1 genotoxic, p53 reactivation, A-T KAP1 phos, ELG1 DNA repair)
COc1ccc(N2CCOCC2)c(NC(=O)c2ccc(Br)o2)c1	ELG1 DNA repair 16µM
COc1cc(NC(=O)c2ccc(NC3=NC4CS(=O)(=O)CC4S3)cc2)cc(OC)c1OC (configuration not stated)	none (no result: p53 reactivation)
C=CC(C)(C)O[C@@H]1O[C@H](CO)[C@@H](O)[C@H](O)[C@H]1O	MCF10A rerep inconclusive
Cc1ccc(-c2nc3cccnc3s2)cc1NS(=O)(=O)c1cccs1	MCF10A rerep 16.4µM
COc1ccc(SCCN2CC[C@@H](C(C)(C)C)CCC2=O)cc1	MCF10A rerep 9.2µM, ELG1 DNA repair inconclusive
O=C(O)c1cc(NC(=O)c2ccco2)cc(NC(=O)c2ccco2)c1	none
COc1ccc(Nc2ncc3c(n2)CC(c2ccc(OC)cc2)CC3=O)cc1 (configuration not stated)	ELG1 DNA repair 13µM
O=C(O)[C@H](O)[C@@H](O)[C@H](O)[C@H](O)CO	none (no result: ELG1 genotoxic, p53 reactivation, A-T KAP1 phos, ELG1 DNA repair)
C/C(=N\NC(=O)c1c(C)nc2ccccn12)c1ccc(N2CCOCC2)cc1	none
O=C(CSc1ccc2nnc(CCNC(=O)c3ccc(F)cc3)n2n1)NCC1CCCO1 (configuration not stated)	none
S=c1[nH]c2ccc(Cc3ccc4[nH]c(=S)[nH]c4c3)cc2[nH]1	SW480 rereplic inconclusive, ELG1 DNA repair inconclusive
Cc1ccc2nc(SCC(=O)Nc3cccc(F)c3)nc(=O)n2c1	none
CC[C@@]1(C(=O)OC)N[C@H](CN(C)C(=O)C2CCCCC2)[C@@H]2C(=O)N(Cc3ccccc3)C(=O)[C@@H]21	MCF10A rerep inconclusive, SW480 rereplic inconclusive
COc1ccc(S(=O)(=O)Nc2cc(Sc3ncn[nH]3)c(O)c3ccccc23)cc1	ELG1 DNA repair 23.1µM (no result: MCF10A rerep, SW480 rereplic)
Cc1ccc(C2=NOC(=O)/C2=C\C=C\c2ccccc2)cc1	MCF10A rerep 5.17µM, SW480 rereplic inconclusive, ELG1 DNA repair inconclusive
CC(C)CC(=O)NC(C)C(c1cccs1)N1CCOCC1 (configuration not stated)	none
CC(=O)/C(N=Nc1cccc(C(F)(F)F)c1)=C(\C)O	A-T KAP1 phos inconclusive
COc1ccc(CNC(=O)C(=O)NCC2OCCN2S(=O)(=O)c2ccccc2)cc1 (configuration not stated)	none (no result: ELG1 genotoxic, p53 reactivation, A-T KAP1 phos, ELG1 DNA repair)
Cc1ccc(-c2nc3ccccc3s2)cc1S(=O)(=O)N1CCCC1	MCF10A rerep inconclusive, ELG1 DNA repair inconclusive
Cc1ccc(NC(=O)Nc2cccnc2)cc1NC(=O)Nc1cccnc1	A-T KAP1 phos 1.26µM, ELG1 DNA repair 8.2µM
C=C(C)C(=O)OC1(C(F)(F)F)Oc2cc(C)ccc2NC1=O (configuration not stated)	ELG1 genotoxic inconclusive, MCF10A rerep 16.4µM, SW480 rereplic inconclusive, ELG1 DNA repair inconclusive
Cc1ccccc1OCC(=O)NC(=S)Nc1ccccc1N1CCN(S(C)(=O)=O)CC1	none
C/C(=N\NC(=O)c1ccccn1)c1ccc(Cl)cc1	ELG1 genotoxic inconclusive, ELG1 DNA repair inconclusive
C=CCn1c(SCc2csc(C)n2)nc2sc3c(c2c1=O)CCCCC3	MCF10A rerep inconclusive, ELG1 DNA repair inconclusive
CCn1nc(NC(=O)c2ccccn2)c2cc3cc(C)ccc3nc21	SW480 rereplic inconclusive, ELG1 DNA repair inconclusive
C=CCn1c(SCC#N)nnc1-c1ccc2ncccc2c1	ELG1 DNA repair inconclusive
CCN(CC)c1ccc(S(=O)(=O)Nc2cc(Cl)ccc2Cl)cc1NC(=S)NC(=O)C1CCCC1	MCF10A rerep 11.6µM
O=C1N=C2N(CCN3CCCCC3)c3ccccc3N2/C1=C\c1ccc([N+](=O)[O-])s1	MCF10A rerep 18µM, SW480 rereplic inconclusive (no result: ELG1 genotoxic, p53 reactivation, A-T KAP1 phos, ELG1 DNA repair)
O=C(COc1ccccc1)Nc1nc2ccccc2[nH]1	ELG1 genotoxic 4.5µM, ELG1 DNA repair inconclusive
Cc1ccc(-n2nc3cc(C)c(N)cc3n2)cc1	ELG1 genotoxic inconclusive, p53 reactivation inconclusive, MCF10A rerep 18µM, SW480 rereplic inconclusive, ELG1 DNA repair inconclusive
O=C(CN1CCN(Cc2cccc(C(F)(F)F)c2)CC1)NCC(=O)Nc1ccc(F)c(F)c1F	none (no result: ELG1 genotoxic, p53 reactivation, A-T KAP1 phos, ELG1 DNA repair)
Cc1ccc(-c2nnc(NCc3nc4ccccc4[nH]3)c3ccccc23)cc1S(=O)(=O)N1CCCCC1	MCF10A rerep inconclusive, ELG1 DNA repair 8.2µM
COc1ccc(/C=C/C(=O)NCc2cccnc2)cc1	ELG1 DNA repair inconclusive
O=C(O)[C@@H]1[C@@H]2C[C@H]3c4[nH]c5ccccc5c4CCN3C[C@@H]2CC[C@@H]1O	none (no result: ELG1 genotoxic, p53 reactivation, A-T KAP1 phos, ELG1 DNA repair)
COc1ccc(-c2oc3ccc(N4CCOCC4)cc3c2C#Cc2ccc(N)cc2)cc1	MCF10A rerep 5.8µM, SW480 rereplic inconclusive (no result: ELG1 genotoxic, p53 reactivation, A-T KAP1 phos, ELG1 DNA repair)
Cc1nnc(C)c2c(C)n(-c3ccccc3N)c(C)c12	SW480 rereplic 21µM
CCOc1ccc(C(=O)c2ccccc2C(=O)O)cc1OCC	none
COc1ccc(CNc2oc(COc3ccccc3Cl)nc2C#N)cc1	none
COc1ccc2nc(NC(=O)c3ccc4ncsc4c3)sc2c1	ELG1 genotoxic 5.8µM, p53 reactivation inconclusive, MCF10A rerep 15µM, SW480 rereplic inconclusive, ELG1 DNA repair inconclusive
C=CCn1c(=O)c2c(nc3n2CCCN3Cc2ccccc2)n(C)c1=O	none
COc1ccc(OC)c(-c2csc(NC(=O)Cc3ccc(F)cc3)n2)c1	MCF10A rerep inconclusive, SW480 rereplic inconclusive
O=C(CCC1CCCC1)NNC(=O)c1cccc(Cl)c1	none
CCc1ccc(-c2cc(C(F)(F)F)n3nc(C(=O)Nc4cnn(Cc5ccccc5C)c4)cc3n2)s1	MCF10A rerep inconclusive
CCCCCC(=O)Nc1cccc(C2=NOC3(C2)C[C@H](C(N)=O)N(C(=O)COc2ccc(Cl)cc2)C3)c1 (some centres not stated)	MCF10A rerep inconclusive, SW480 rereplic inconclusive, ELG1 DNA repair 7.3µM
Cc1ccc(CSc2nccc(-c3c(C)nc4ccccn34)n2)cc1	MCF10A rerep 3.7µM, SW480 rereplic inconclusive, ELG1 DNA repair 15µM
Cc1cc(C)c(O)c(-c2cc(C(=O)Nc3cccnc3)[nH]n2)c1	SW480 rereplic inconclusive, ELG1 DNA repair 20.6µM
CCOc1ccc2c(c1)OC(c1ccccc1)(C(F)(F)F)NC2=O (configuration not stated)	none
